An excerpt weighted towards active compounds, which were near 4% of everything screened.
MITF TRPM1 HTS – activators of MITF-driven TRPM1 promoter reporter, primary screen, cell-based, SK-MEL-5, luciferase, single point; SK-MEL-5 TRPM1-promoter luciferase, 24 h; % of positive control, neutral wells = 0; activation, % at 12.5 µM; actives 0.75% (n = 300,000);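 active = mean activation of at least 80% with every replicate also reaching 80%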
Statin myotox sup – suppressors of statin myotoxicity in C2C12 myotubes, primary screen, cell-based, single point, plate reader; actives 0.78% (n = 330,000); C2C12 myotubes + simvastatin, ATP luminescence, 48 h; scaled: DMSO 0, geranylgeraniol control 100; rescue of ATP level, % at 7.49 µM;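 active = mean ATP rescue above about 67%, or every replicate alone reaching that limit, limit read from the data, passing the limit was not always enough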;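 also: myotubes were challenged with 10 µM simvastatin during compound exposure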
Wnt act – Wnt/beta-catenin pathway activators, primary screen, cell-based, plate reader, single point; actives 1.2% (n = 300,000); Wnt/beta-catenin reporter cell assay, activator; activation, % at 9.35 µM; in the data active = activation above about 30%, passing the limit was not always enough
esBAF inh – Bmi1 luciferase reporter increase in mESCs, primary screen, esBAF inhibitor project, mouse ES cells, Bmi1 luciferase knock-in, single point; 24 h; 100% = twice the neutral-well signal; actives 2% (n = 350,000); reporter increase, % at 12.5 µM; in the data active = activation above about 40%;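 also: a rise in the Bmi1 reporter signal indicates esBAF inhibition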
TRPM1 prom inh – inhibitors of MITF-dependent TRPM1 promoter reporter, primary screen, cell-based, SK-MEL-5, single point, luciferase | SK-MEL-5 TRPM1 promoter luciferase, 24 h | inhibition, % at 12.5 µM | actives 0.83% (n = 330,000);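 active = mean inhibition across replicates of 60% or more, whatever share of single replicates reaches that level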
LMP1 NFkB inh – EBV LMP1-driven NF-kappaB luciferase reporter inhibitors, primary screen, cell-based, luminescence, single point; LMP1-induced NF-kappaB luciferase reporter cells; inhibition, % at 12.5 µM; actives 0.69% (n = 350,000); AID 504558, 2011; in the data active = inhibition above about 41%
Numbers stand for hits; . = inactive; ? = inconclusive; / = not tested or not shown.

SMILES	MITF TRPM1 HTS	Statin myotox sup	Wnt act	esBAF inh	TRPM1 prom inh	LMP1 NFkB inh
COc1ccc(S(=O)(=O)N2CCCOC2CNC(=O)C(=O)NCCCn2ccnc2)cc1 (configuration not stated)	.	.	.	.	.	.
COc1cc(-c2csc(N3CCOCC3)n2)cc(OC)c1OC	.	.	.	.	.	.
O=C(CNc1cccc2ccccc12)N/N=C/c1ccc(OC(=O)/C=C/c2ccco2)cc1	.	.	.	.	.	.
COc1c(Cl)cccc1-c1cn2ccc(C)cc2n1	.	/	57	/	.	.
O=C(C[C@H]1C=C[C@@H](NC(=O)Nc2ccc(F)cc2)[C@@H](CO)O1)NCc1ccccn1	/	.	/	.	/	/
CC(=O)c1cccc(NC(=O)NC2CCCCCCC2)c1	.	/	.	/	.	.
COc1ccc(C(=O)NCC2CCCO2)cc1S(=O)(=O)N1CCCc2ccccc21 (configuration not stated)	.	/	.	/	.	.
Cc1cc(NC(=O)COc2ccccc2C)no1	94.8	/	.	/	.	.
CCOCCc1nnc(NC(=O)C(CC)c2ccccc2)s1 (configuration not stated)	.	116	.	.	.	.
Cn1c2c(c(=O)[nH]c1=O)C(c1cccc(O)c1)C1=C(N2)c2ccccc2C1=O (configuration not stated)	.	.	.	.	.	47
O=C(CN1CCN(C(=O)c2ccco2)CC1)Nc1cc(C(F)(F)F)ccc1Cl	.	104.2	/	.	.	.
OCCCNc1c2ccccc2nc2ccccc12	.	.	.	.	83	.
COC(=O)c1nn(C23CC4CC(CC(C4)C2)C3)c2c1C(=O)N(c1ccc(Br)cc1)C2=O	.	68	/	.	.	.
O=C(C1=C[C@@H](c2ccc3c(c2)OCO3)C[C@@H](OCCCCO)O1)N1CCOCC1	.	.	.	.	.	.
CCn1c(-c2ccc(N)cc2)nc2ccccc21	.	.	.	.	.	.
Cc1cc(O)c(C(=O)/C=C/c2ccc(Cl)cc2)c(=O)o1	/	.	.	.	.	.
CCOC(=O)C1CCCN(c2c(NCCc3cccc(C)c3)c(=O)c2=O)C1 (configuration not stated)	.	.	.	.	.	.
Cc1ccc(-c2csc(NC(=O)c3ccc(F)cc3)c2C(=O)O)cc1	.	.	.	59	.	.
O=C(NCC1CCCO1)c1ccc2c3n(nc2c1)-c1ccccc1CO3 (configuration not stated)	?	.	?	70	.	.
Nc1nc(N)nc(-c2ccc(Cl)c(Cl)c2)n1	.	.	38	.	.	.
COc1ccc(S(=O)(=O)Nc2cccc3c2O[C@H](CN(C)S(=O)(=O)c2cccs2)[C@H](C)CN([C@@H](C)CO)C3=O)cc1	/	/	/	.	/	/
CC(=O)Nc1c(C(=O)O)[nH]c2ccccc12	.	99.2	/	.	.	.
Cc1ccc(-c2nc(NC(=O)c3nn(C)cc3[N+](=O)[O-])sc2C)cc1	.	.	.	.	85	.
Cc1ccc(O)c(NC(=O)c2ccco2)c1	.	.	.	.	.	.
COc1ccc(NC(=O)C2=Cc3cccc(OC)c3OC2)cc1	.	/	44	/	.	.
SMILES	MITF TRPM1 HTS	Statin myotox sup	Wnt act	esBAF inh	TRPM1 prom inh	LMP1 NFkB inh
c1ccc(-c2nnsc2Sc2ccccn2)cc1	.	.	36	54	.	.
c1ccc2c(NCCc3c[nH]c4ccccc34)c3ccccc3nc2c1	.	.	.	.	88	.
O=C(O)c1cc(N/N=C/c2ccc(-c3ccccc3)cc2)ccc1Cl	.	.	48	?	.	.
COc1ccc(NC(=O)C2C3CC/C=C\CCC32)cc1 (configuration not stated)	/	/	.	/	.	.
O=C(Nc1ccc(OC(F)(F)F)cc1)C1CC(c2ccc(F)cc2)=NO1 (configuration not stated)	.	.	.	.	.	.
CCn1c2ccccc2c2cc(NC(=O)c3ccccc3-c3ccccc3C(=O)O)ccc21	.	.	.	.	.	51.6
O=C(Nc1ccccc1F)N1C[C@@H]2[C@H](c3ccccc31)[C@@H](CO)N2C(=O)C1CC1	/	.	/	49	/	/
CNC(=S)N/N=C/c1ccc(C(C)C)cc1	.	.	/	58.6	.	.
